PubChem BioAssay (NCI)
Compounds without any hit were thinned out: in the full panel of roughly 83,000, 20% have a hit.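 Single-dose data. Exposure time 48 hours. Values below 10 considered active.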 Unmarked numbers belong to inactive results. The source made the active and inactive calls.

How the values were obtained:
Test in all cases: NCI-60 one-dose screen, 48 h (100 = growth as untreated, 0 = no growth, -100 = all killed)
Conditions in all cases: 10 µM unless noted
[1] = test system: SK-MEL-2 melanoma
[2] = test system: EKVX NSCLC
[3] = test system: SN12C renal
[4] = test system: UO-31 renal
[5] = test system: TK-10 renal
[6] = test system: ACHN renal
[7] = test system: CAKI-1 renal
[8] = test system: A498 renal
[9] = test system: CCRF-CEM leukemia
[10] = test system: MOLT-4 leukemia
[11] = test system: RPMI-8226 leukemia
[12] = test system: OVCAR-8 ovarian
[13] = test system: OVCAR-5 ovarian
[14] = test system: OVCAR-4 ovarian
[15] = test system: SK-OV-3 ovarian
[16] = test system: IGROV1 ovarian
[17] = test system: NCI/ADR-RES ovarian
[18] = test system: HS 578T breast
[19] = test system: OVCAR-3 ovarian

Row | Compound | growth [1] | growth [2] | growth [3] | growth [4] | growth [5] | growth [6] | growth [7] | growth [8] | growth [9] | growth [10] | growth [11] | growth [12] | growth [13] | growth [14] | growth [15] | growth [16] | growth [17] | growth [18] | growth [19]
1 | C=C(C)[C@@H]1CC[C@]2(C(=O)OC)CC[C@]3(C)[C@H](CC[C@@H]4[C@@]5(C)C/C(=C/c6ccc(OC)cc6)C(=O)C(C)(C)[C@@H]5CC[C@]43C)[C@@H]12 | 104% | 84.7% | 84.9% | 79.7% | 107% | 90.5% | 90.5% | 93.7% | 58.8% | 58.3% | 54.8% | 102% | 93.4% | 85.8% | 102% | 100% | 93.2% | – | –
2 | C=CC(=O)Nc1cccc(-c2nc(SC)nc(Nc3ccccc3OC)c2C#N)c1 | 73.9% | 63.7% | 48.4% | 19.2% | 36.1% | 37.7% | 56.6% | 61.4% | 40.8% | 33.4% | 29.7% | 34.5% | 42.9% | -26.4% (active) | 91.8% | 69.3% | 29.3% | 16.8% | –
3 | CC1=NN(c2nc(-c3ccc(Cl)cc3)c(C#N)c(N3CCOCC3)n2)C(=O)C1 | 87.1% | 88.8% | 88.5% | 71.9% | 117% | 73.6% | 70.1% | 58% | 85.9% | 92.1% | 57.1% | 99.3% | 97.3% | 51.5% | 86.6% | 81% | 96.1% | – | 50.2%
4 | N#C/C(=C\c1ccc(-c2ccc(Cl)c(Cl)c2)o1)c1nc(-c2ccco2)cs1 | 108% | 52.4% | 98.6% | 69.2% | -7.19% (active) | 94% | 81.3% | 94.2% | 94.1% | 104% | 63.6% | 101% | 55.7% | 37.6% | 85.1% | 40.5% | 101% | 97.4% | –
5 | CC(C)C[C@@H](NC(=O)[C@@H](Cc1ccccc1)NC(=O)c1cnccn1)B1Oc2ccc(C[C@H](NC(=O)[C@H](Cc3ccc4c(c3)OB([C@@H](CC(C)C)NC(=O)[C@@H](Cc3ccccc3)NC(=O)c3cnccn3)O4)NC(=O)[C@@H](N)CC3CCC4OB([C@@H](CC(C)C)NC(=O)[C@@H](CC5CCCCC5)NC(=O)C5CNCCN5)OC4C3)C(=O)NCCCC[C@@H]3NC(=O)[C@@H](Cc4ccccc4)NC(=O)[C@H](CC(=O)O)NC(=O)CNC(=O)[C@H](CCCNC(=N)N)NC3=O)cc2O1 (stereo partly drawn) | -15.9% (active) | -16.4% (active) | -40.2% (active) | -27.2% (active) | -77.8% (active) | -11.9% (active) | -40.9% (active) | -96% (active) | 2.22% (active) | 1.17% (active) | 0.76% (active) | -45.3% (active) | – | -26.7% (active) | -30% (active) | -8.65% (active) | -8.71% (active) | 5.06% (active) | -49.3% (active)
6 | COc1ccc(/C=C/C(=O)c2ccc(O)c(CN3CCN(c4cc5c(cc4F)c(=O)c(C(=O)O)cn5C4CC4)CC3)c2)cc1 | 34.5% | 57.3% | 7.55% (active) | 3.15% (active) | 52.7% | 25.5% | 32% | -0.877% (active) | 28.6% | 45.7% | -3.49% (active) | 13.2% | 47.5% | 88.1% | 46.5% | 33.8% | 43.1% | – | 19.1%
7 | CSc1nc(Nc2cccc(NC(=O)/C(C#N)=C/c3c(Cl)cccc3Cl)c2)c(C#N)c(-c2cccc([N+](=O)[O-])c2)n1 | 52.8% | 56.7% | 44.6% | 33.7% | 99.6% | 57.9% | 24.5% | 73.5% | 43.3% | 23.9% | – | 53.6% | 67.5% | 49.7% | 99.2% | 29.2% | 60.5% | 66.9% | 31%
8 | Cn1c(O)c(N=NC(=O)c2cc(-c3ccccc3)on2)c2ccccc21 | 95.3% | 88.5% | 100% | 88% | 125% | 100% | 90.4% | 85.8% | 108% | 105% | 115% | 104% | – | 95.7% | 108% | 102% | 94.9% | 96.2% | 115%
9 | CSc1nc(NCCO)c(C#N)c(-c2cccc([N+](=O)[O-])c2)n1 | 113% | 88.9% | 90.4% | 73.2% | 120% | 93% | 83.9% | 72.6% | 99.1% | 99% | 103% | 99.1% | 98.1% | 105% | 102% | 97.9% | 98.1% | 93.4% | –
10 | CCCN1CCN(c2ccc3nc(-c4ccc5nc(-c6ccc(OCC)cc6)[nH]c5c4)[nH]c3c2)CC1 | 78.9% | 59.1% | 61.2% | 87.2% | 69% | 34.6% | 49.3% | 65.6% | -32.4% (active) | -0.259% (active) | -38.8% (active) | 0.816% (active) | 62% | -34.6% (active) | 67.7% | 52.1% | 41.7% | 70.4% | -83.5% (active)
11 | O=C1NC(=S)N[C@H]1CC(=O)n1cnc2ccccc21 | 104% | 90.5% | 95.4% | 75.5% | 112% | 95.3% | 88.7% | 80.3% | 112% | 108% | 115% | 104% | 100% | 107% | 111% | 96.5% | 96.5% | 99.1% | –
12 | C=CC(=O)Nc1cccc(-c2nc(SC)nc(Nc3cccc(OC)c3)c2C#N)c1 | 71.2% | 72% | 44.6% | 42.3% | 78.9% | 45.7% | 44.9% | 9.73% (active) | 57.5% | 39.5% | 40% | 42% | 103% | 62.5% | 73.5% | 65.9% | 49.2% | 49.3% | –
13 | OC(c1cc2cc(Cl)c(Cl)cc2c2cc(C(F)(F)F)ccc12)C1CCCCN1 (stereo not drawn) | -54.2% (active) | -24.8% (active) | -73.2% (active) | -74.2% (active) | -75.2% (active) | -82.5% (active) | -46.4% (active) | 48.1% | -45% (active) | -60.3% (active) | -37.1% (active) | -71.3% (active) | -41.6% (active) | – | 34% | -64.9% (active) | -79.1% (active) | -50.4% (active) | -90.3% (active)
14 | COC(=O)[C@]12CCC(C)(C)C[C@H]1[C@H]1C(=O)C[C@@H]3[C@@]4(C)c5c([nH]c6ccccc6c5=O)C(C)(C)[C@@H]4CC[C@@]3(C)[C@]1(C)CC2 | 75.5% | 52.4% | 70% | 67.2% | 84.7% | 53% | 50.7% | 69% | 59.5% | 43.5% | – | 59.2% | 80.7% | 49% | 86.4% | 94.5% | 49.6% | 87.1% | 63.2%
15 | COc1cccc(-c2nc3sccn3c2-c2ccnc(NCCCNS(=O)(=O)c3cccc(Cl)c3)c2)c1 | 39.8% | 40.6% | 45.5% | 20.4% | 71.5% | 37.5% | 25.9% | 54.4% | 18.1% | 9.9% (active) | -9.68% (active) | 26.3% | – | 32.6% | 67.7% | 50.7% | 13.4% | 69.2% | 58%
16 | COc1ccc(Nc2nc(SC)nc(-c3cccc([N+](=O)[O-])c3)c2C#N)cc1 | 94.9% | 70.5% | 64.5% | 17.7% | 84% | 16.9% | 63% | 57.8% | 114% | 99.8% | 98.4% | 39.4% | 76.5% | 2.52% (active) | 46.4% | 72.3% | 57.9% | – | 74.5%
